Source: the supplement of paper PMC13380429

Test system: Vero E6 infected with SARS-CoV-2
Assay: inhibition of SARS-CoV-2 cytopathic effect; higher = more antiviral protection, active = above 15
Details: 48 h

Measured: inhibition of SARS-CoV-2 cytopathic effect

CC1(C)S[C@@H]2[C@H](NC(=O)[C@H](C(=O)O)c3ccsc3)C(=O)N2[C@H]1C(=O)O [ticarcillin]
inactive: 1 nM -0.59% | 8.33 nM -1.04% | 100 nM -1.79% | 833.33 nM 0.92% | 10000 nM -2.66%

O=c1ncn2nc(Sc3ccc(F)cc3F)ccc2c1-c1c(Cl)cccc1Cl
inactive: 1 nM 1.28% | 8.33 nM -0.16% | 100 nM -1.32% | 833.33 nM 1.03% | 10000 nM 1.38%

CC(C)=CCC[C@](C)(O)[C@@H]1CC=C(C)CC1 [levomenol]
inactive: 1 nM 0.81% | 8.33 nM 4.97% | 100 nM 5.57% | 833.33 nM 3.97% | 10000 nM 0.76%

Cc1ncc(C)n2nc([C@@H]3C[C@H]3c3nc4c5cccnc5ccn4c3C)nc12
inactive: 1 nM 0.4% | 8.33 nM 0.57% | 100 nM 0.67% | 833.33 nM -1.22% | 10000 nM 4.45%

Cc1cc(O)c2c(c1)C(=O)c1cccc(O)c1C2=O [chrysophanic-acid]
inactive: 1 nM -0.27% | 8.33 nM 0.87% | 100 nM 0.28% | 833.33 nM -0.5% | 10000 nM 5.09%

O=C(O)c1ccc2nc(-c3cc(Cl)cc(Cl)c3)oc2c1 [tafamidis-meglumine]
inactive: 1 nM -0.14% | 8.33 nM -0.38% | 100 nM -1.04% | 833.33 nM 1.34% | 10000 nM 0.08%

CC1=C(/C=C/C(C)=C/C=C/C(C)=C/C=O)C(C)(C)CCC1 [retinaldehyde]
inactive: 1 nM -0.27% | 8.33 nM 1.56% | 100 nM 3.22% | 833.33 nM 6.75% | 10000 nM 10.4%

Cc1cccc(OCC(O)CNC(C)(C)C)c1C (stereo not given) [xibenolol]
inactive: 1 nM -3.23% | 8.33 nM -1.82% | 100 nM -0.78% | 833.33 nM -1.76% | 10000 nM -5.66%

O=C(c1ccccc1)C(O)c1ccccc1 (stereo not given) [benzoin]
inactive: 1 nM 0.3% | 8.33 nM 0.27% | 100 nM -1.79% | 833.33 nM 1.45% | 10000 nM 0.76%

CN[C@@H](C)CC1CCCCC1 [propylhexedrine]
inactive: 1 nM -0.64% | 8.33 nM -5.27% | 100 nM -5.29% | 833.33 nM -6.1% | 10000 nM -8.06%

c1cn2cc(-c3ccc4cn[nH]c4c3)nc(Nc3ccc(N4CCOCC4)cc3)c2n1
inactive: 1 nM -4.37% | 8.33 nM -3.35% | 100 nM -4.69% | 833.33 nM 0.03% | 10000 nM -4.57%

COc1cc(Br)c(S(=O)(=O)Nc2ccc(C(F)(F)F)c(O[C@@H]3CCN(C)C3)c2)cc1OC
inactive: 1 nM 1.05% | 8.33 nM 2.6% | 100 nM -1.36% | 833.33 nM -0.46% | 10000 nM -2.24%

COC(=O)C(Cc1ccc(OCCn2c(=O)sc3cc(C(=O)c4ccccc4)ccc32)cc1)C(=O)OC
inactive: 1 nM -0.38% | 8.33 nM 2.25% | 100 nM -1.78% | 833.33 nM -1.22% | 10000 nM 0.02%

C[C@@](Cc1ccc(O)c(O)c1)(NN)C(=O)O [carbidopa]
inactive: 1 nM -5% | 8.33 nM -1.47% | 100 nM -3.59% | 833.33 nM -2.28% | 10000 nM -0.52%

COCCOCCOc1ccc(C2=N[C@@](C)(C(=O)O)CS2)c(O)c1
inactive: 1 nM -1.16% | 8.33 nM 1.76% | 100 nM 1.19% | 833.33 nM 1.75% | 10000 nM 2.16%

NC(=O)N/N=C/c1ccc([N+](=O)[O-])o1 [nitrofurazone]
inactive: 1 nM 0.32% | 8.33 nM 0.46% | 100 nM -1.2% | 833.33 nM -0.04% | 10000 nM 0.07%

COc1c(Nc2ccc(S(C)(=O)=O)nc2C)ncnc1OC1CCN(C(=O)OC(C)C)CC1
inactive: 1 nM -1.98% | 8.33 nM 0.8% | 100 nM 0.06% | 833.33 nM -1.17% | 10000 nM -1.76%

CCCCCCc1ccc(O)cc1O [hexylresorcinol]
inactive: 1 nM 1.73% | 8.33 nM 1.1% | 100 nM 2.21% | 833.33 nM 4.02% | 10000 nM 3.14%

NCc1c[nH]c(=S)n1[C@H]1CCc2c(F)cc(F)cc2C1 [nepicastat]
inactive: 1 nM -0.64% | 8.33 nM 1.63% | 100 nM 2.16% | 833.33 nM 0.6% | 10000 nM -0.04%

COc1cnc(NS(=O)(=O)c2ccc(N)cc2)nc1 [sulfameter]
inactive: 1 nM -0.38% | 8.33 nM 1.1% | 100 nM 0.11% | 833.33 nM 0.46% | 10000 nM 2.89%

Clc1ccc2c(c1)N=C(N1CCNCC1)c1ccccc1N2 [desmethylclozapine]
inactive: 1 nM 1.9% | 8.33 nM 0.8% | 100 nM 0.19% | 833.33 nM 2.8% | 10000 nM -4.43%

O=C(N[C@@H](Cc1c[nH]c2ccccc12)C(=O)O)c1ccc(Cl)cc1 [benzotript]
inactive: 1 nM 1.07% | 8.33 nM 1.9% | 100 nM 2.83% | 833.33 nM 2.01% | 10000 nM 3.35%

CNCCC(Oc1ccccc1OC)c1ccccc1 (stereo not given) [nisoxetine]
inactive: 1 nM -1.97% | 8.33 nM 0.21% | 100 nM 4.4% | 833.33 nM 7.73% | 10000 nM -0.07%

Cc1cc(NS(=O)(=O)c2ccc(N)cc2)no1 [sulfamethoxazole]
inactive: 1 nM 2.98% | 8.33 nM 0.81% | 100 nM 0.9% | 833.33 nM 0.68% | 10000 nM 0.81%

Cn1c(=O)c2[nH]c(Br)nc2n(C)c1=O [pamabrom]
inactive: 1 nM 1.59% | 8.33 nM 0.19% | 100 nM 1.39% | 833.33 nM 1.95% | 10000 nM -3.72%

Cc1cc(C)nc(NS(=O)(=O)c2ccc(N)cc2)n1 [sulfamethazine]
inactive: 1 nM -2.32% | 8.33 nM 0.49% | 100 nM 0.37% | 833.33 nM 0.92% | 10000 nM -1.06%

Cc1ccc(CC2(O)CCN(CCOc3ccc(O)cc3)CC2)cc1
inactive: 1 nM -5.34% | 8.33 nM 1.47% | 100 nM 3.16% | 833.33 nM -0.31% | 10000 nM 1.64%

CCC(CC)[C@H](NC(C)=O)[C@@H]1[C@H](O)[C@@H](C(=O)O)C[C@H]1NC(=N)N [peramivir]
inactive: 1 nM -2.46% | 8.33 nM -0.07% | 100 nM 0.34% | 833.33 nM 0.01% | 10000 nM -0.82%

Brc1c(NC2=NCCN2)ccc2nccnc12 [brimonidine]
inactive: 1 nM 4.55% | 8.33 nM 0.66% | 100 nM 0.75% | 833.33 nM 2.72% | 10000 nM 0.94%

CC1(C)O[C@H]2CC(=O)OC[C@]23[C@H]2CC[C@@]4(C)[C@H](c5ccoc5)OC(=O)[C@H]5O[C@]54[C@]2(C)C(=O)C[C@@H]13 [limonin]
inactive: 1 nM -0.51% | 8.33 nM -0.42% | 100 nM -2.25% | 833.33 nM -1.69% | 10000 nM -2.49%

NC(=O)CC[C@H](N)C(=O)O [L-glutamine]
inactive: 1 nM 0.7% | 8.33 nM 2.45% | 100 nM 0.59% | 833.33 nM 0.71% | 10000 nM -2.64%

Cc1c(N(C)CS(=O)(=O)O)c(=O)n(-c2ccccc2)n1C [metamizole]
inactive: 1 nM 5.03% | 8.33 nM 0.47% | 100 nM -1.36% | 833.33 nM -3.82% | 10000 nM 0.29%

COc1cc(C(=O)NCCCCCC(=O)O)cc(OC)c1OC [capobenic-acid]
inactive: 1 nM -6.75% | 8.33 nM -2.2% | 100 nM -0.79% | 833.33 nM -1.85% | 10000 nM 2.8%

CN(C)c1cccc(-c2c3c(=O)n(-c4ccccc4Cl)[nH]c3cc(=O)n2C)c1
inactive: 1 nM -1.01% | 8.33 nM 2.2% | 100 nM 0.39% | 833.33 nM -1.67% | 10000 nM 9.86%

CC(C)(C)C1CCc2c(sc(NC(=O)c3ccco3)c2C(=O)O)C1 (stereo not given)
inactive: 1 nM 0.37% | 8.33 nM 3.15% | 100 nM 1.01% | 833.33 nM 0.8% | 10000 nM -2.29%

COc1ccc(S(=O)(=O)N2CCCN(S(=O)(=O)c3ccc(OC)c(OC)c3)CC2)cc1OC
inactive: 1 nM -2.26% | 8.33 nM -1.47% | 100 nM -0.96% | 833.33 nM -5.53% | 10000 nM 6.2%

COc1ccc(-c2c(C)c(C(=O)NN3CCCCC3)nn2-c2ccc(Cl)cc2Cl)cc1
inactive: 1 nM -1.3% | 8.33 nM -1.23% | 100 nM -5.55% | 833.33 nM -3.38% | 10000 nM -1.1%

Cc1ccc(S(=O)(=O)NC2c3ccccc3Oc3ccccc32)cc1
inactive: 1 nM -5.59% | 8.33 nM -2.13% | 100 nM -2.17% | 833.33 nM -6.38% | 10000 nM -2.38%

CNC1CC(N)C(O)C(OC2OC(CO)C(O)C3OC4(OC(C(N)CO)C(O)C(O)C4O)OC23)C1O (stereo not given) [Hygromycin B]
inactive: 1 nM -0.42% | 8.33 nM -1.63% | 100 nM -0.49% | 833.33 nM -1.13% | 10000 nM 1.46%

CC[C@@H](C)c1ccc(NC(=O)Cn2cnc3c2c(=O)n(C)c(=O)n3C)cc1 (racemic)
inactive: 1 nM -0.15% | 8.33 nM 0.22% | 100 nM -1.39% | 833.33 nM -1.04% | 10000 nM 3.52%

COc1ccc(S(=O)(=O)N2c3ccc(Cl)cc3[C@](O)(c3ccccc3Cl)[C@@H]2C(=O)N2CCC[C@H]2C(N)=O)cc1OC [relcovaptan]
inactive: 1 nM -0.27% | 8.33 nM -0.84% | 100 nM 0.53% | 833.33 nM 1.63% | 10000 nM 2.72%
